This note sets out measurements from PubChem BioAssay AID2606 (The Scripps Research Institute Molecular Screening Center, 2010).

Hit rate of the full screen: of about 320,000 compounds, about 160 (0.05%) were called active. Shown is part of a subset that was picked to be rich in actives. A number with no mark means an inactive call. Cut-off read from the data, not from the text of the source: active = inhibition above about 38%; inactive = the rest.

Broadly, the inhibition is the relative decrease from the control value, in per cent.

The test deals with Serine protease Rv3671c (Mycobacterium tuberculosis (strain ATCC 25618 / H37Rv)) (UniProt P9WHR9). Description: Rv3671c serine protease inhibitors, primary screen, biochemical, fluorescence polarization, M. tuberculosis H37Rv (AID 2606).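 Note: extracellular domain of Rv3671c used as enzyme; 0% = enzyme with DMSO and 100% = no enzyme.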 To be noted: at 5.96 µM; hits give high values. (In fluorescence polarisation assays a small probe gives low polarisation when free and higher when bound to something large.)
Chain of Serine protease Rv3671c (Mycobacterium tuberculosis (strain ATCC 25618 / H37Rv)) (P9WHR9 whole entry, looked up, the tested form may be a part): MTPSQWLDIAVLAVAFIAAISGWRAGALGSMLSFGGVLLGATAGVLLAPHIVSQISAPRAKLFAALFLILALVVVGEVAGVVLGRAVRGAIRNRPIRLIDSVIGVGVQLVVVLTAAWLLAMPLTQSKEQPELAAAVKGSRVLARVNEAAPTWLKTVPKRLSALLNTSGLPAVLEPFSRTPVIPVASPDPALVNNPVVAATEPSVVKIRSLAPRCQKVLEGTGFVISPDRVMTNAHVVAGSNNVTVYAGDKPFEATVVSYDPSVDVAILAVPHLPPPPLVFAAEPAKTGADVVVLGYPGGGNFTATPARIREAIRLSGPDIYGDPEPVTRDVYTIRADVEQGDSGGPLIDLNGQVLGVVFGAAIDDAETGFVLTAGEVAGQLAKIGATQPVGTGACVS
`COCCN(C(=O)CSCc1ccc(C)cc1)c1c(N)n(CC(C)C)c(=O)[nH]c1=O`: the inhibition was 8.34%.

In the case of `Cc1nc2nc[nH]n2c(=O)c1NC(=O)c1cccc(OCC(C)C)c1`, the inhibition is 2.66%.

Take `CCN(C(=O)CSc1nnnn1-c1ccccc1OC)C1CCS(=O)(=O)C1` (configuration not stated): the inhibition was 2.72%.

For `CCOC(=O)[C@@H]1[C@H]2COc3ccc(Br)cc3[C@H]2N2C(=O)N(c3ccc(C)cc3)C(=O)[C@@]12C`, the inhibition was 0.17%.

Regarding `CCCCc1cc2c(s1)CCCC/C2=N/O`, the inhibition was -4.78%.

`COc1ccc(Cn2c(O)c(/C=C3/C=CC=N3)c(=O)[nH]c2=O)cc1`: the inhibition is -6.46%.

In the case of `CCOc1ccc(S(=O)(=O)N(CC(=O)NCC(F)(F)F)Cc2ccco2)cc1`, the inhibition was 4.73%.

On to `COc1ccc(C(=O)c2c3ccc([N+](=O)[O-])cc3[n+]([O-])n2CCCN)cc1`, for which the inhibition was -2.98%.

On to `CC(=O)c1ccc(N2CCN(S(=O)(=O)c3c(C)[nH]c(=O)[nH]c3=O)CC2)cc1`, for which the inhibition is 5.45%.

Regarding `O=S1(=O)CC(NCc2ccccc2)C(Nc2ccc(Cl)cc2)C1` (configuration not stated), the inhibition was -2.48%.

With `COc1ccc(CCNC(=O)C2CC3Cn4c(nc5cc(C)c(C)cc54)C3N2C)cc1` (configuration not stated), the inhibition is -15.6%.

For the molecule `C=CCn1c(=S)[nH]c2scc(-c3ccco3)c2c1=O`, the inhibition was 6.27%.

On to `CC(C)(C)NS(=O)(=O)NC(=O)C1=C(N2CCCC2)COC1=O`, for which the inhibition is -1.86%.

Consider `Cc1ccc(-c2ccnc3nc(Sc4ncc(C(F)(F)F)cc4Cl)nn23)cc1`, for which the inhibition is -7.05%.

Regarding `CCCCCCCNc1nc(Cl)nc(NCCO)n1`, the inhibition is 1.57%.

On to `CC(=O)Nc1c2c(nn1-c1ccc(C)cc1C)CS(=O)C2` (configuration not stated), for which the inhibition was -11.2%.

Take `CCOc1ccccc1NC(=O)C1CCCN(S(=O)(=O)c2ccccc2)C1` (configuration not stated): the inhibition is -17.1%.

On to `CCOc1ccc(OCC)c(NC(=O)CN(C)S(=O)(=O)c2cccc3nsnc23)c1`, for which the inhibition was 4.81%.

Consider `C=C(C)C(=O)Nc1cccc(C2=NOC3(C2)C[C@H](C(N)=O)N(C(=O)C(c2ccccc2)c2ccccc2)C3)c1` (some centres not stated), for which the inhibition is -1.51%.

In the case of `CCNc1nc(N)nc(Oc2ccc(OCC)nn2)n1`, the inhibition is 1.15%.

On to `CC(C)n1c(-c2ccncc2)n[nH]c1=S`, for which the inhibition was -6.36%.

Turning to `O=C(O)C(c1ccccc1)C1(O)CCCCC1` (configuration not stated), the inhibition is 8.1%.

For `CCCN(CCC)S(=O)(=O)c1ccc(C(=O)NNC(=O)c2cc(OC)c(OC)c(OC)c2)cc1`, the inhibition is 2.22%.

With `CC(C)CCNC(=O)c1cccnc1Sc1ccccc1`, the inhibition was -12.3%.

Regarding `COCCNc1nc2nonc2nc1N1CCCC1c1nccs1` (configuration not stated), the inhibition is -4.76%.

As to `O=S(=O)(NC1CC2CCC1C2)c1ccc(Cl)cc1` (configuration not stated), the inhibition is 0.26%.

For `COC(=O)C1=C(C)N(C(C)c2ccccc2)C(=O)/C1=C\c1ccco1` (configuration not stated), the inhibition was 4.05%.

In the case of `CCN(CC)CCCN=C(N)N`, the inhibition was 1.64%.

As for `O=C(CNS(=O)(=O)c1ccc2ccccc2c1)Nc1ccc(F)c(F)c1F`, the inhibition is 2.38%.

`O=C(O)C1=NN(c2c(F)c(F)cc(F)c2F)C(=O)CC1`: the inhibition is -8.71%.

Take `C[C@@H]1NC(=O)[C@@]2(C)[C@@H](c3ccccc3)[C@H]3COc4ccccc4[C@@H]3N2C1=O`: the inhibition is -7.74%.

Regarding `CC(=O)N1CCc2c(sc(NC(=O)CCS(=O)(=O)c3ccc(C)cc3)c2C(N)=O)C1`, the inhibition was 8.49%.

Consider `CN(Cc1ccccc1)C(=O)COC(=O)c1ccccc1Nc1ccccc1`, for which the inhibition was -5.06%.

As to `CCOC(=O)C1CCN(S(=O)(=O)c2ccc3c(c2)N(C(C)=O)CCO3)CC1`, the inhibition is 2.87%.

With `COc1cccc(/C=C2\SC(=N)N(c3ccc(F)cc3)C2=O)c1`, the inhibition is 7.8%.

Take `COc1ccccc1Nc1nnc(SC(C)C(=O)NC2CC2)s1` (configuration not stated): the inhibition was 6.85%.

With `COC(=O)c1cccc(N(CC(=O)NCC2CCCO2)C(=O)CCC(=O)Nc2cc(C)on2)c1` (configuration not stated), the inhibition is -6.9%.

Regarding `CC(Sc1nnc(Cc2ccc([N+](=O)[O-])cc2)o1)C(N)=O` (configuration not stated), the inhibition was -0.21%.

Regarding `OC(c1ccccc1)c1nccn1Cc1ccccc1` (configuration not stated), the inhibition is 0.91%.

For `NS(=O)(=O)c1ccc(NC(=S)Nc2ccc(Br)c(Cl)c2)cc1`, the inhibition is -3.02%.

As to `Cc1ccc2c(c1)N(CCCC(=O)NCc1cccnc1)C(=O)CO2`, the inhibition was 5.63%.

For `Cc1ccc(-n2c(SCC(=O)Nc3ncc(Cl)cc3Cl)nc3ccccc32)cc1`, the inhibition is -17.4%.

On to `O=C1Nc2cc(C(=O)N3CCN(c4ccc(F)cc4)CC3)ccc2NC1CSCc1cccc(F)c1` (configuration not stated), for which the inhibition was -19.6%.

Consider `O=[N+]([O-])c1ccc2nc(-c3ccccn3)[nH]c2c1`, for which the inhibition was 4.37%.

Turning to `CCOc1ccc(S(=O)(=O)N2CCC(c3ccccc3)CC2)cc1C(=O)O`, the inhibition is 2.59%.

On to `COc1cccc(C2SCC(=O)N2c2cccc(C)c2)c1OC` (configuration not stated), for which the inhibition is 0.16%.

Regarding `C=C1C2C[C@H](O)C(C)(C)[C@@]2(O)[C@H](O)C[C@]23C[C@@](C)(O)[C@H](CC[C@H]12)[C@H]3O` (some centres not stated), the inhibition was 8.16%.

For the molecule `COC(C/C=C/C(=O)[C@@H](C)OCc1ccccc1)OC`, the inhibition is -4.04%.

Take `CCCCn1c(N)c(N(CCOC)C(=O)c2cccc(S(=O)(=O)N(C)c3ccccc3)c2)c(=O)[nH]c1=O`: the inhibition is 3.05%.

As to `C[C@H](NS(=O)(=O)c1ccc(Cl)cc1)C(=O)OCC(=O)N1CCOCC1`, the inhibition was 3.78%.

Take `CC(C)(COC(=O)Nc1ccccc1)COC(=O)Nc1ccccc1`: the inhibition was -8%.

Regarding `CS(=O)(=O)c1ccc(Cl)c(NC(=O)COC(=O)c2ncc(Cl)c(Cl)c2Cl)c1`, the inhibition is 0.74%.

On to `CSc1ccc(C(=O)C2CCCN(C(=O)c3ccc(C)nc3)C2)cc1` (configuration not stated), for which the inhibition was 1.04%.

Consider `CC(=O)N(C)c1ccc(NC(=O)Nc2cccc3ccccc23)cc1`, for which the inhibition is 1.7%.

In the case of `CN=C(c1ccccc1)c1c(C)cccc1C`, the inhibition is 10.9%.

On to `CC(c1nnc(SCC(=O)Nc2sccc2C#N)n1-c1ccc(Cl)cc1)N(C)C` (configuration not stated), for which the inhibition was 3.82%.

With `O=S(=O)(c1cc(Cl)ccc1Cl)N1CCN(Cc2ccco2)CC1`, the inhibition was -5.87%.
